Screens as filed in PubChem BioAssay.
IL2 activator: qHTS of IL-2 Activators | 360,000 tested, 0.065% active | activation, % (series mostly up to about 46 µM) | IL-2 activation reporter assay, cell-based qHTS; stimulated with anti-CD3/CD4/CD28 beads; in transgenic mouse T cells; in the data active = activation above about 50%; inconclusive = mostly about 30% to 49%; also: 0% is about no effect
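Unstimulated transgenic mouse T cells, 750 per well, received compound and, after 60 minutes, anti-CD3/anti-CD4 bead plus anti-CD28 stimulation. EGFP and DsRed were quantified after 18 hours.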
ClpP mod: qHTS Assay for Activators of ClpP; 340,000 tested, 1.9% active; ATP-dependent Clp protease proteolytic subunit (Bacillus subtilis (strain 168)), P80244; Potency, µM (series often up to 57.5 µM), inactives show at the top dose activity change, negative = active; AID 651965, 2013; purified B. subtilis ClpP, FRET peptide cleavage, 20 min; active = well fitted falling curve with a large enough effect; inconclusive = small, poorly fitted or top-dose-only effect; inactive = no such curve, though single readings can be large or run the other way; also: potency is read from the fitted curve at half-maximal effect; the source files actives as falling curves though it sought activators and does not explain the sign; nearly all actives have a fitted effect of over 65% in size
Target sequence (P80244 whole entry, looked up): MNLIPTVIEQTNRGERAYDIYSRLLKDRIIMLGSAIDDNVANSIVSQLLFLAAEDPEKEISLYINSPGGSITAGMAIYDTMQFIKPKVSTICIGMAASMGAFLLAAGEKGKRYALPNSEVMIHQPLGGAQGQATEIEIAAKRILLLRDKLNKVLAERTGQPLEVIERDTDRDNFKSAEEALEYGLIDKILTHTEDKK
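ClpP 10 microg/mL final, pH 8 Tris/KCl buffer with BSA, glycerol, Tween-20; compound pinned in; FRET-FV substrate; RT 20 min; Ex320/Em430; ΔFRET vs ADEP 5.8 microM, DMSO, no enzyme.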
NPSR antagonist: qHTS Assay for Antagonists of the Neuropeptide S Receptor: cAMP Signal Transduction. Q6W5P4. CHO-NPSR cells, cAMP TR-FRET, antagonist mode. Potency, µM (series often up to 38.3 µM), without a hit: at the top dose activity change, negative = inhibition, usual class: inhibitors. 220,000 tested, 1% active; also: potency is read from the fitted curve at half-maximal effect; % is scaled to controls: 0 for no effect and ±100 for the full control effect; nearly all actives have a fitted effect of over 50% in size
Target sequence (Q6W5P4 whole entry, looked up): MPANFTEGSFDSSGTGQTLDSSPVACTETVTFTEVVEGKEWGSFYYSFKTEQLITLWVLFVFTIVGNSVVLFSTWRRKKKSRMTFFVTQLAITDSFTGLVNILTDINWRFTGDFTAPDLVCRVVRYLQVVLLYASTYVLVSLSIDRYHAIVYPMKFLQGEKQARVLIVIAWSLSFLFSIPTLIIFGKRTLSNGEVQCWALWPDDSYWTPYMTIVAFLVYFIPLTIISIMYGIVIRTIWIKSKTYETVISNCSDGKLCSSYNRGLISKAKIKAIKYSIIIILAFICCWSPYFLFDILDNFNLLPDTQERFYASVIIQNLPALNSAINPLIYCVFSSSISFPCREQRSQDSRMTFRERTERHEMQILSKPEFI
PKM2 activator: qHTS Assay for Activators of Human Muscle isoform 2 Pyruvate Kinase; Pyruvate kinase PKM (Homo sapiens), P14618; purified PKM2, Kinase-Glo ATP luminescence, activation; response scale: 0% is enzyme alone, no compound; Potency, µM (top dose mostly 57.5 µM), for the others: at the top dose activation, hits mostly activators; 260,000 tested, 0.34% active; also: potency is read from the fitted curve at half-maximal effect; % is scaled to controls: 0 for no effect and ±100 for the full control effect; nearly all actives have a fitted effect of over 55% in size
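ATP formation by purified human PK-M2, quantified via coupled luciferase luminescence after 1 h at room temperature with 0.1 mM ADP and 0.5 mM PEP final.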
* = called active by the depositor; ? = inconclusive; / = not tested or not shown; ! = repeats disagree; [ ] = another dose, or the depositor's remark. Rows were chosen to be rich in hits. Some 2% of all compounds tested hit in one or more screens of this group. Unless noted, calls follow the shape of the dose curve; as a rule, active = well fitted curve in the direction sought with a large enough effect; inconclusive = small, poorly fitted or top-dose-only effect, or another doubt; inactive = no such curve, though single readings can be large; an effect the other way counts as inactive or inconclusive.

SMILES	IL2 activator	ClpP mod	NPSR antagonist	PKM2 activator
CC(=O)NCCOC(=O)Nc1ccncc1	-1	1%	10%[46.1 µM]	0%
Cc1ccc(CNc2nc3ccc(Cl)cc3n3cnnc23)cc1	/	-2%	/	/
COC(=O)c1cccc(NC(=O)Cc2ccc(OC)cc2)c1C	-2	1%	4%[46.1 µM]	2%
Cc1nc(C(F)(F)F)ccc1C(=O)N1CCC1(C)C(=O)NS(=O)(=O)c1ccc2c(c1)CCO2 (stereo unspecified)	-1	0%	/	/
Cc1ccc(NC(=O)Cn2nnc(-c3ccccc3-n3cnnn3)n2)c(C)c1	0	/	-6%	6%
CCn1cc(C(=O)OCC(=O)N2C(C)CCCC2C)c(=O)c2ccc(C)nc21 (stereo unspecified)	0	16µM*	18%	-4%
Cc1cc(=O)oc2cc(NC(=O)COc3cccc(C(F)(F)F)c3)ccc12	0	3%	/	/
Cc1cccc(Cn2cnc3c(cnn3-c3ccc(Cl)cc3)c2=O)c1	/	-1%	/	/
Fc1ccc(-c2nn3c(C4COc5ccccc5O4)nnc3s2)cc1 (stereo unspecified)	2	5%	-7%[46.1 µM]	3%
CCCCCNC(=O)CCCCn1c(=O)[nH]c2cc(OCC)c(OCC)cc2c1=O	1	?	-7%[46.1 µM]	-3%
CC(=O)Nc1ccc(NC(=O)COc2ccc(S(=O)(=O)N3CCCC3)cc2C)cc1	0	/	/	1%
Cc1ccc(CS(=O)(=O)c2ccc(C(=O)N3CCN(c4ccccn4)CC3)cc2[N+](=O)[O-])cc1	-2	/	-13%	5%
CCOc1ccccc1NC(=O)c1ccc2ccccc2c1	-4	/	/	0%
O=C(CCN1CCN(c2ccccc2F)CC1)Nc1ccccc1F	2	16µM*	-16%[46.1 µM]	1%
CCCN(CC(=O)Nc1cc(Cl)ccc1Cl)C(=O)/C=C/c1cc(OC)ccc1OC	-1	?	/	/
C#CCN(CC=C)C(=O)c1ccc2nc(C3CCCCC3)oc2c1	0	-4%	/	4%
N#CC1=C(N)C2=CCCC[C@H]2[C@H](c2ccccc2)C1(C#N)C#N	2	23%	5%	19%
O=C(Cn1c2c(c(=O)n3ncnc13)CCC2)N/N=C/c1ccc(Cl)cc1	2	1%	-5%	-2%
CC(=O)Nc1ccc(CN2CCCC(CCC(=O)NCc3ccccc3F)C2)cc1 (stereo unspecified)	1	0%	4%	-6%
Cc1ccc2c(c1)N(CC(=O)NC1CCCCC1C)C(=O)CO2 (stereo unspecified)	0	-2%	-15%[46.1 µM]	0%
CCCCCn1c(=O)[nH]c2cc(C(=O)NCCCN3CCC(C)CC3)ccc2c1=O	1	28µM*	3%[46.1 µM]	0%
COc1ccc2nc(/N=C(\N)NC(=O)C(C)(C)C)nc(C)c2c1	0	32µM*	-12%[46.1 µM]	11%
CC1CC(C)CN(CCCNC(=O)C2CCN(S(=O)(=O)N3CCCCC3)CC2)C1 (stereo unspecified)	-3	-1%	4%[46.1 µM]	-7%
Cc1ccccc1C(=O)N1CCN(c2ncnc3c2cnn3-c2ccccc2)CC1	-2	-13%	-10%[46.1 µM]	4%
Cc1ccc(-n2nc(CO)c(C(=O)NCc3cccnc3)n2)cc1	/	7.9µM*	/	/
SMILES	IL2 activator	ClpP mod	NPSR antagonist	PKM2 activator
CSc1ccc(CNCCCSc2ncccn2)cc1	1	8.9µM*	/	0%
Cc1ccc(S(=O)(=O)N(Cc2cccc(Cl)c2)C(=O)N2CCN(C)CC2)cc1	-6	14µM*	/	/
Cc1noc(Cn2c(=O)c3cc4c(cc3n(CC(=O)Nc3ccccc3Br)c2=O)OCO4)n1	/	11µM*	/	/
NS(=O)(=O)c1cccnc1Nc1c(Cl)cccc1Cl	-1	28µM*	-7%[46.1 µM]	4%
O=C(NCc1ccccc1Cl)c1cnc2n(c1=O)CCS2	-3	-4%	-17%[46.1 µM]	-1%
COc1ccc2c(CC(=O)Nc3c(C)n(C)n(-c4ccccc4)c3=O)coc2c1	0	-2%	-16%[46.1 µM]	-22%
CCOC(=O)C1CCN(c2nc3c(S(=O)(=O)c4ccc(Br)cc4)nnn3c3ccsc23)CC1	/	14µM*	/	/
O=C(Cc1ccccc1)Nc1nnc(-c2cccs2)s1	-1	20µM*	0%[46.1 µM]	2%
CCSc1nc(-c2ccc(OC)cc2)n(-c2nc3ccccc3s2)n1	4	28µM*	?	0%
CCOC(=O)C1=CCN(S(=O)(=O)c2ccccc2Cl)C1c1ccccc1 (stereo unspecified)	0	-2%	/	/
Cn1cnc([N+](=O)[O-])c1Sc1nc(N)nc2c1ncn2Cc1ccccc1	-1	32µM*	/	/
COc1ccc(Cn2ccc3nc(C)c(C(=O)NCc4ccc(F)cc4)cc3c2=O)cc1	/	-7%	/	/
CCOC(=O)C1=C(C)NC(C)=C(C(=O)OCC)C1c1cccc(C)n1	1	/	-1%	6%
O=C(Nc1ccc2oc(-c3ccccc3F)nc2c1)c1ccc2c(c1)OCCO2	-3	28µM*	-13%[46.1 µM]	?
CC(C)[C@H](NS(=O)(=O)c1ccccc1)C(=O)OCc1cc([N+](=O)[O-])cc2c1OCOC2	0	-6%	/	/
CCOc1ccc(/C=C/C(=O)Nc2ccc(OC)cc2[N+](=O)[O-])cc1	114*	10µM*	-7%[46.1 µM]	0%
O=C(CCCc1ccc(-c2ccccc2F)cc1)Nc1ccc(O)cc1	/	/	/	-1%
N#C/C(=C/c1cn(-c2ccccc2)nc1-c1cccc(OCc2ccccc2)c1)C(=O)NCCCn1ccnc1	-4	?	-42%	-2%
Cc1ccc2[nH]c(=O)c3cc(C(=O)N4CCN(C(=O)c5ccco5)CC4)sc3c2c1	-4	-17%	-15%[46.1 µM]	16µM*
Cc1ccc(-n2c(C)cc(/C=C3\NC(=O)NC3=O)c2C)c(C)c1	67*	-1%	-40%	6%
CC(=NNC(=S)N1CCCCC1)c1cccc(C)n1	-1	25µM*	/	/
CCn1c(=O)[nH]c2ccccc2c1=O	-2	-12%	-2%[46.1 µM]	1%
O=C(CSc1cccc2cccnc12)Nc1ccc(S(=O)(=O)N2CCOCC2)cc1	-1	/	?	25µM*
Cc1ccc(-c2nc3ncccc3o2)cc1NC(=O)COc1ccccc1	0	32µM*	-8%[46.1 µM]	6%
COc1ccc(S(=O)(=O)N2CCCCC2)cc1NC(=O)c1ccco1	-1	16µM*	/	-4%
CC(C)(C)NC(=O)CN(C(=O)c1ccc(CN2CCOCC2)o1)c1ccc2c(c1)OCCO2	-1	13µM*	5%[46.1 µM]	-3%
COc1ccc2[nH]c(=O)c(CN(C(C)=O)c3cccc(C)c3)cc2c1	1	35µM*	-9%[46.1 µM]	0%
